The values that follow come from the supplement of paper PMC13380429.

In assay [1] the test system is Vero E6 infected with SARS-CoV-2. The experiment in a line: morphology score (similarity to uninfected cells); higher = more like uninfected cells. As to conditions: 24 h.
The test system is the same in assay [2]. The experiment in a line: SARS-CoV-2 infection rate relative to infected DMSO; higher = more infection, active = 60 or less. As to conditions: 24 h.

In assay [1], `CC1=C(/C=C/C(=C/C=C/C(C)=C/C(=O)O)c2ccc(C)cc2)C(C)(C)CCC1` (10 µM) gave a morphology score of 0.171. For the same compound, the SARS-CoV-2 infection rate in assay [2] was 106% (inactive).
With `CCC[C@H](N[C@H]1CCc2cc(F)cc(F)c2C1)C(=O)Nc1cn(C(C)(C)CNCC(C)(C)C)cn1` (10 µM), in assay [1], the morphology score was determined as 0.0166. For the same compound, the SARS-CoV-2 infection rate in assay [2] was 102% (inactive).
In the same order, the values of `CC=C1C(=O)C[C@H]2[C@@H]3CCC4=CC(=O)CC[C@]4(C)[C@H]3CC[C@]12C` (10 µM) are 0.0492 and 91% (inactive).
Taken in the same sequence, the figures for `Cc1ccc(S(=O)(=O)N2CCC[C@H]2c2ccc(F)cc2)cc1` (10 µM) were -0.114 and 110% (inactive).
In the same order, the values of `CC(C)(C)C(=O)/C(=N/c1ccc(Cl)cc1)NNc1ccc(Cl)cc1` (10 µM) are -0.145 and 114% (inactive).
Consider `N#Cc1ccc(N2CCN(C(=O)COc3ccc4[nH]cc(CCN)c4c3)CC2)cc1` [donitriptan] (10 µM), for which the morphology score in assay [1] is -0.0047. Moreover, the SARS-CoV-2 infection rate in assay [2] was 100% (inactive).
In assay [1], `CCCC(=O)C1CCN(c2ncnc3c2CN(C(=O)c2ccc(-c4ccccc4)cc2)CC3)CC1` (10 µM) yielded a morphology score of 0.0512. In assay [2], the SARS-CoV-2 infection rate was 104% (inactive).
In assay [1], `N[C@H]1C[C@@H]1c1ccccc1` (racemic) [tranylcypromine] (10 µM) registered a morphology score of 0.0679. The SARS-CoV-2 infection rate in assay [2] was 114% (inactive).
In the same order, the values of `CN1CCN(CCCN2c3ccccc3Sc3ccc(C(F)(F)F)cc32)CC1` [trifluoperazine] (0.833333 µM) are 0.156 and 96.5% (inactive).
In the same order, the values of `NS(=O)(=O)c1cc2c(cc1Cl)NC(CC1CCCC1)NS2(=O)=O` (stereo not drawn) [cyclopenthiazide] (10 µM) are 0.129 and 100% (inactive).
Taken in the same sequence, the figures for `CCOC(=O)Nc1ccc2c(c1)N(C(=O)CN(CC)CC)c1ccccc1CC2` (10 µM) were 0.0358 and 101% (inactive).
In the case of `CC1(C)S[C@@H]2[C@H](NC(=O)[C@H](C(=O)O)c3ccsc3)C(=O)N2[C@H]1C(=O)O` [ticarcillin] (10 µM), the morphology score in assay [1] was -0.0272. For the same compound, the SARS-CoV-2 infection rate in assay [2] was 97.5% (inactive).
In the same order, the values of `N#Cc1ccc2[nH]c(O)c(-c3ccc(CN4CCOCC4)cn3)c2c1` (10 µM) are -0.238 and 100% (inactive).
Taken in the same sequence, the figures for `CC(C)(C)c1ccc(-c2nc3ccccc3[nH]2)cc1` (10 µM) were 0.557 and 64% (inactive).
In the same order, the values of `CCOc1cc(C(=O)Nc2ccc(Cl)c(-c3nc4ccccc4[nH]3)c2)cc(OCC)c1OCC` (10 µM) are -0.0242 and 100% (inactive).
`CN(C)c1ccc(/C=C2\C(=O)Nc3ccccc32)cc1` (10 µM) registered a morphology score in assay [1] of 0.175. Besides, the SARS-CoV-2 infection rate in assay [2] is 101% (inactive).
In the same order, the values of `O=C(/C=C/c1ccccc1)NC(NC(=S)Nc1cccc2cccnc12)C(Cl)(Cl)Cl` (stereo not drawn) [salubrinal] (10 µM) are -0.178 and 108% (inactive).
As for `CCN(CC)C(=O)N[C@H]1C[C@@H]2c3cccc4[nH]cc(c34)C[C@H]2N(C)C1` [terguride] (10 µM), the morphology score in assay [1] is -0.00522. Besides, the SARS-CoV-2 infection rate in assay [2] is 110% (inactive).
Turning to `Cc1nc(=O)c2cc(CN(C)c3ccc(C(=O)N[C@@H](CCC(=O)O)C(=O)O)s3)ccc2[nH]1` [raltitrexed] (0.833333 µM), the morphology score in assay [1] was -0.207. Also, in assay [2], the SARS-CoV-2 infection rate is 104% (inactive).
`O=C(/C=C\n1cnc(-c2cc(C(F)(F)F)cc(C(F)(F)F)c2)n1)NNc1cnccn1` [selinexor] (10 µM): the morphology score in assay [1] is -0.235. Further, the SARS-CoV-2 infection rate in assay [2] is 106% (inactive).
In the same order, the values of `FCc1ccc(OCCOc2ccc(Cl)cc2Cl)c(Cl)n1` (10 µM) are -0.0669 and 116% (inactive).
In the same order, the values of `Nc1ccc(-c2ccc3ncc4ccc(=O)n(-c5cccc(C(F)(F)F)c5)c4c3c2)cn1` [torin-2] (10 µM) are 0.162 and 86.5% (inactive).
Taken in the same sequence, the figures for `NCCCCCC(=O)O` [aminocaproic-acid] (10 µM) were 0.136 and 89.5% (inactive).
In assay [1], `C=CC1=C(C)C2=CC3=NC(=C(CC(=O)O)C4=NC(=C(C)C4=C(O)O)C=c4[nH]c(c(C)c4CC)=CC1=N2)C(CCC(=O)O)C3C` (stereo not drawn) [chlorophyllin] (10 µM) returned a morphology score of 0.148. Also, the SARS-CoV-2 infection rate in assay [2] was 94% (inactive).
In assay [1], `CC(C)c1nnc(-c2ccc(-c3ccccc3)nc2)n1-c1cccc2nonc12` (10 µM) gave a morphology score of -0.103. Further, the SARS-CoV-2 infection rate in assay [2] was 103% (inactive).
With `O=C(Nc1ccccc1)N1CCC(Cc2cnc3ccccc3c2)CC1` (10 µM), in assay [1], the morphology score was -0.147. Also, the SARS-CoV-2 infection rate in assay [2] was 104% (inactive).
In assay [1], `CCN(C)C(=O)Oc1cccc([C@H](C)N(C)C)c1` [rivastigmine] (10 µM) came in with a morphology score of 0.136. Besides, the SARS-CoV-2 infection rate in assay [2] is 101% (inactive).
Taken in the same sequence, the figures for `CN1CCN(c2c(F)cc3c(=O)c(C(=O)O)cn4c3c2SCC4)CC1` [rufloxacin] (10 µM) were 0.0805 and 103% (inactive).
`CCCC(=O)O[C@]1(C(=O)CCl)[C@@H](C)C[C@H]2[C@@H]3CCC4=CC(=O)C=C[C@]4(C)[C@@]3(F)C(=O)C[C@@]21C` [clobetasone-butyrate] (10 µM) yielded a morphology score in assay [1] of 0.344. In assay [2], the SARS-CoV-2 infection rate is 96% (inactive).
